ChEMBL document CHEMBL1961873, “Compounds: GSK PKIS; Assays: Nanosyn kinase panel” (2012)
Where “and” joins values, the source holds several entries; their conditions need not be identical. Equal entries are not always repeated.

Assays:
[1] = target: Casein kinase I isoform gamma-2 (Homo sapiens) (UniProt P78368); conditions: at 1 µM
[2] = target: Casein kinase I isoform gamma-3 (Homo sapiens) (UniProt Q9Y6M4); conditions: at 0.1 µM
[3] = target: Casein kinase I isoform gamma-3 (Homo sapiens) (UniProt Q9Y6M4); conditions: at 1 µM
[4] = target: Cyclin-dependent kinase 1 (Homo sapiens) (UniProt P06493); conditions: at 0.1 µM
Chain of Cyclin-dependent kinase 1 (Homo sapiens) (P06493 whole entry, looked up): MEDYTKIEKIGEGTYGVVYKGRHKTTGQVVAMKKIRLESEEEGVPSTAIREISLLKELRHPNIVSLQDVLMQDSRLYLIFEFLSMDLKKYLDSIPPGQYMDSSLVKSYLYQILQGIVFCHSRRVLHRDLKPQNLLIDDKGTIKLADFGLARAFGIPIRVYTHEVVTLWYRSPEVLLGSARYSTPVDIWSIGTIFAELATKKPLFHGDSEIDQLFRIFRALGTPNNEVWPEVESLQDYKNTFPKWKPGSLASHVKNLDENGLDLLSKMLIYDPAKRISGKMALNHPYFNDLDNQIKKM

[5] = target: Cyclin-dependent kinase 1 (Homo sapiens) (UniProt P06493); conditions: at 1 µM
[6] = target: Cyclin-dependent kinase 2 (Homo sapiens) (UniProt P24941); conditions: at 0.1 µM
[7] = target: Cyclin-dependent kinase 2 (Homo sapiens) (UniProt P24941); conditions: at 1 µM
[8] = target: Cyclin-dependent kinase 2 (Homo sapiens) (UniProt P24941); conditions: at 0.1 µM; remark: listed apart in the source
[9] = target: Cyclin-dependent kinase 2 (Homo sapiens) (UniProt P24941); conditions: at 1 µM; remark: listed apart in the source
[10] = target: CDK3/Cyclin E (Homo sapiens) (UniProt P24864+Q00526); conditions: at 0.1 µM;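 also: reported percentages are mean inhibition values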
Chain of CDK3/Cyclin E (Homo sapiens) (P24864 whole entry, looked up): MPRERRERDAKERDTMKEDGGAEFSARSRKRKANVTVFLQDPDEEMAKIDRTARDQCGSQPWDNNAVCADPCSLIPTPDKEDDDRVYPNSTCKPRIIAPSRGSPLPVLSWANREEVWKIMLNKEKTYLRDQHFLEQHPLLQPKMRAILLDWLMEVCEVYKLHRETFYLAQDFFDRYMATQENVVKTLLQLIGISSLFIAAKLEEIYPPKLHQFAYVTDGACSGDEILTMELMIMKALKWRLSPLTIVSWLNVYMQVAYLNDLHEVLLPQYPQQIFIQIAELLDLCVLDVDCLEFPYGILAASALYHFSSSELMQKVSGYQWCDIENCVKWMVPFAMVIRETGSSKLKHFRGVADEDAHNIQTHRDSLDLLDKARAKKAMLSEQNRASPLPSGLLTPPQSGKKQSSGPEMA
Chain of CDK3/Cyclin E (Homo sapiens) (Q00526 whole entry, looked up): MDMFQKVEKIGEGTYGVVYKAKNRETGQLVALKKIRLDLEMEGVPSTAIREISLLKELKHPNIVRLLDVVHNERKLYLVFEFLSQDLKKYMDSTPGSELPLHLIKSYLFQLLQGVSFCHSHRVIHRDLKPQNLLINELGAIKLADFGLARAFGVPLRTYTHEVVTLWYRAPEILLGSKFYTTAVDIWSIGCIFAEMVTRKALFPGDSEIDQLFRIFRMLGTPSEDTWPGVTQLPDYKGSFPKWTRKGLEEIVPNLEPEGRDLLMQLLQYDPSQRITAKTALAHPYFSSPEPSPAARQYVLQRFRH

Chain of Casein kinase I isoform gamma-2 (Homo sapiens) (P78368 whole entry, looked up, canonical isoform): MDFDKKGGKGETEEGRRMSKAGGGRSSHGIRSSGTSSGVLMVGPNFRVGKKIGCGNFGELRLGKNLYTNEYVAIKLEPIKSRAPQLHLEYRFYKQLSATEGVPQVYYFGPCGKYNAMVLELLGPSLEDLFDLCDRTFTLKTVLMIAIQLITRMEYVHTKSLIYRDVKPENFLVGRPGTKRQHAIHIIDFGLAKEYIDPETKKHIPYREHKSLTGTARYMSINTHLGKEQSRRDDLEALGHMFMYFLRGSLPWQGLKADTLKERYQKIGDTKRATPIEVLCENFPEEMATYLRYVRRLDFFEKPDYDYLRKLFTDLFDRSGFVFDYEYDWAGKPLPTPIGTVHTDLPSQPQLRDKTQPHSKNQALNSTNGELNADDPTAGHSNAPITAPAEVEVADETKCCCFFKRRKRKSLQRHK
Chain of Casein kinase I isoform gamma-3 (Homo sapiens) (Q9Y6M4 whole entry, looked up, canonical isoform): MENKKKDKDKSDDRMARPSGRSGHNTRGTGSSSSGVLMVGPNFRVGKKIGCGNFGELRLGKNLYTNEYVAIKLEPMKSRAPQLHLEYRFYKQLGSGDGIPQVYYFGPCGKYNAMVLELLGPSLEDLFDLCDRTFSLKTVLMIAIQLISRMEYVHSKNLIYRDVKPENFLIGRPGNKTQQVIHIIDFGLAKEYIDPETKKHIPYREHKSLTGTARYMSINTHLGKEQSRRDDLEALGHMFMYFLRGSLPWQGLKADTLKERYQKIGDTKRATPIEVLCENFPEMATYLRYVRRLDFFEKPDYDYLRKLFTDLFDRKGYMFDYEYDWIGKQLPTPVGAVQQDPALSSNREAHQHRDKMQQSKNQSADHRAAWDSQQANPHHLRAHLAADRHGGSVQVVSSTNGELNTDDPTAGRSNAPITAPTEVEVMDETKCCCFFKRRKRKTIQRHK

Compound	inhibition [1]	inhibition [2]	inhibition [3]	inhibition [4]	inhibition [5]	inhibition [6]	inhibition [7]	inhibition [8]	inhibition [9]	inhibition [10]
COc1ccc2ncn(-c3cc(O[C@H](C)c4ccccc4C(F)(F)F)c(C(N)=O)s3)c2c1	-0.54%	-1.87%	0.68%	0.65%	3.45%	1.04%	0.96%	-0.81%	1.48%	1.1%
c1cnn2ncc(-c3ccnc(NCCCN4CCOCC4)n3)c2c1	5.14%	1.77%	4.33%	1.53%	13.9%	1.1%	5.75%	5.32%	5.99%	0.96%
CN1CCC(n2cnc(-c3ccc(F)cc3)c2-c2ccnc(NCCO)n2)CC1	5.84%	4.27%	10.2%	0.37%	1.31%	1.69%	-0.92%	4.05%	4.55%	1.13%
Cc1c2ccc(N(C)c3ccnc(Nc4cccc(S(N)(=O)=O)c4)n3)cc2nn1C	0.79%	-0.12%	1.23%	-2.06%	1.04%	-1.06%	4.54%	2.08%	4.14%	3.58%
COc1ccc(-c2nn3ncccc3c2-c2ccnc(Nc3ccc(F)c(F)c3)n2)cc1	3.56%	3.89%	3.22%	-0.93%	2.75%	0.74%	3.93%	3.63%	3.97%	1.3%
COc1cccc(-n2ncc3c(N/N=C/c4ccc(C(=O)NCCN(C)C)cc4)ncnc32)c1	8.69%	1.94%	11.9%	44.7%	77.2%	36.1%	89.9%	13.4%	48.4%	5.6%
NS(=O)(=O)c1ccc(N/N=C2\C(=O)Nc3cccc(CCc4ccncc4)c32)cc1	0.54%	0.32%	0.29%	9.4%	21.9%	51.4%	71.6%	53.5%	67.7%	32.4%
OCCCNc1nccc(-c2c(-c3ccc(F)cc3)nn3cc(C(F)(F)F)ccc23)n1	4.56%	1.62%	7.33%	1.54%	2.59%	0.91%	-3.65%	0.52%	3.87%	1.49%
Cc1cc(O)cc(C)c1/C=C/c1cncc(C(N)=O)c1	2.37%	2.87%	2.49%	0.12%	1.3%	1.56%	1.98%	2.51%	3.29%	-0.91%
CNC(=O)c1ncccc1Nc1nc(Nc2cc3c(cc2OC)CCCN3C(=O)CN(C)C)nc2[nH]ccc12	5.64%	2.52%	6.23%	1.79%	5.38%	2.38%	9.91%	7.73%	9.82%	3.92%
CCN1CCC(C(=O)Nc2n[nH]c3nnc(-c4cccc(F)c4F)cc23)CC1	-0.17%	0.17%	1.35%	3.89%	22.6%	3.86%	20.4%	3.75%	12.4%	2.37%
N#Cc1cccc(Nc2ncc(-c3ccccc3)o2)c1	2.13%	1.94%	4.11%	2.78%	17.1%	6.59%	44.4%	7.57%	40.1%	10.1%
CN(c1ccc(NC(=O)NCCN2CCOCC2)cc1)c1ccnc(Nc2ccc(CS(C)(=O)=O)cc2)n1	1.47%	2.29%	2.32%	-0.38%	2.55%	1.15%	11.3%	3.19%	4.7%	0.76%
Fc1ccc(Nc2nccc(-c3c(-c4ccc(C(F)(F)F)cc4)nn4ncccc34)n2)cc1F	4.13%	3.32%	3.74%	-0.65%	0.76%	1.15%	-0.44%	3.94%	3.93%	0.39%
CC1(C)CC(n2cnc(-c3ccc(F)cc3)c2-c2ccnc(N)n2)CC(C)(C)N1	0.56%	-0.9%	5.01%	-0.29%	0.21%	1.22%	0.26%	1.34%	0.26%	2.06%
c1ccc(-c2n[nH]cc2-c2ccnc(-c3ccc(OCCn4ccnc4)cc3)c2)nc1	4.02%	0.42%	5.22%	-0.35%	1.46%	1.03%	-8.72%	2.23%	5.64%	2.33%

Compound	inhibition [1]	inhibition [2]	inhibition [3]	inhibition [4]	inhibition [5]	inhibition [6]	inhibition [7]	inhibition [8]	inhibition [9]	inhibition [10]
CNC(=O)c1sc(-n2cnc3cc(OC)c(OC)cc32)cc1OCc1ccccc1C(F)(F)F	3.65%	3.86%	4.26%	0.69%	2.03%	0.22%	1.77%	2.17%	3.8%	0.35%
NC(=O)c1ccc2c(-c3ccnc(NCCCO)n3)c(-c3ccc(F)cc3)nn2c1	19.9%	8.09%	29%	1.5%	1.54%	-0.03%	1.7%	3.22%	4.45%	2.38%
O=C1Nc2ccccc2/C1=C1\CCc2cc(O)ccc21	8.01%	4.01%	6.11%	1.03%	3.82%	3.01%	5.49%	5.72%	10.6%	4.58%
Cc1cc(O)cc(C)c1/C=C/c1cncc(C(=O)OC(C)(C)C)c1	3.13%	2.26%	3.16%	0.41%	3.26%	1.03%	0.25%	2.66%	6.74%	0.28%
CCS(=O)(=O)c1ccc(OC)c(Nc2ncc(-c3cccc(F)c3)o2)c1	4.64%	3.7%	4.58%	1.72%	0.96%	3.74%	4.31%	4.05%	5.69%	-0.92%
O=C(Nc1n[nH]c2nnc(-c3cccnc3)cc12)C1CC1	-0.48%	-0.12%	0.24%	33.3%	72.5%	65.5%	91.2%	38.9%	75.3%	35.9%
COc1cccc(Nc2nccc(-c3cnn4ncccc34)n2)c1	47.2%	3.61%	38.6%	63.9%	79.2%	72.8%	105%	64.7%	78.6%	42.2%
COc1c(C(N)=O)cc(-c2ccc(Cl)cc2)cc1-c1ccc(S(N)(=O)=O)cc1	5.53%	3.12%	5.9%	2.31%	-0.03%	3.12%	3.62%	2.17%	3.13%	-4.73%
CS(=O)(=O)Nc1ccc(-c2cc(-c3ccccc3)cc(C(N)=O)c2N)cc1	0.9%	2.42%	0.43%	0.06%	-0.25%	0.21%	1.06%	0.2%	1.37%	-0.04%
COc1ccccc1-c1cc(/C=C2\C(=O)Nc3ncc(Br)cc32)cc(Br)c1O	6.34%	4.08%	3.37%	3.53%	5.31%	2.84%	-1.47%	7.89%	9.34%	5.76%
COc1cc(N2CCN(C(C)C)CC2)ccc1Nc1nc(Nc2cccc3ncccc23)c2cc[nH]c2n1	-1.47%	-2.11%	0.2%	1.38%	4.94%	1.96%	3.44%	2.69%	4.49%	1.33%
CNC(=O)c1cncc(/C=C/c2ccccc2C)c1	2.72%	2.23%	3.55%	1.72%	7.81%	1.87%	11%	12%	16.4%	7.08%
CN1CCC(C(=O)Nc2n[nH]c3nc(-c4ccc(O)cc4)c(Br)cc23)CC1	2.84% and 1.66%	-0.75% and 1.55%	3.27% and 0.25%	7.05% and 10.3%	43.7% and 42.6%	16.2% and 18.6%	63.1% and 63.2%	9.58% and 5.38%	38.8% and 32.5%	12.5% and 12.3%
CC1=C(C(=O)Nc2ccc3[nH]nc(C)c3c2)C(c2ccc(C(F)(F)F)cc2)CC(=O)N1 (stereo not given)	3.14%	2.16%	2.2%	1.96%	6.87%	2.54%	6.05%	2.66%	6.67%	0.4%
CCCNc1cccc(-n2ncc3c(N/N=C/c4ccncc4)ncnc32)c1	1.01%	1.29%	0.9%	2.68%	22.5%	7.1%	42.1%	1.17%	9.16%	0.47%
